# Results as given in PubChem BioAssay (EPA / NIEHS).
# Activity calls are given as the source filed them. How the source made its calls: active means hit-call score of the fitted dose curve at least 0.9, where 1 is the maximum; inactive means score below 0.9.
# Assays:
# Conditions in all cases: mRNA level, 48 h; actives raise or lower the signal
# [1] = read-out: Cytochrome P450 3A4 (Homo sapiens) (UniProt P08684); assay: LTEA_HepaRG_CYP3A4: Life Technologies and Expression Analysis (LTEA) Assay for CYP3A4 using HepaRG (AID 2283487)
# Method in brief: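 In a human hepatic line (HepaRG), duplicate wells were treated 48 h with up to 100 uM chemical in half-log dilutions. Endpoint: CYP3A4 mRNA induction or loss relative to 0.5% DMSO vehicle, by qRT-PCR.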
# [2] = read-out: DNA damage-inducible transcript 3 (DDIT3), DDIT3 (gene 1649); assay: LTEA_HepaRG_DDIT3: Life Technologies and Expression Analysis (LTEA) Assay for DNA damage-inducible transcript 3 (DDIT3) using HepaRG (AID 2283488)
# Method in brief: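 qRT-PCR readout (Fluidigm TaqMan), housekeeping-normalized to ACTB, GAPDH, POLR2A. HepaRG cells, 48 h exposure, 8-point half-log series from 100 uM in 0.5% DMSO, duplicates. Gain or loss of signal fitted against DMSO baseline.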
# [3] = read-out: Pro-epidermal growth factor (Homo sapiens) (UniProt P01133); assay: LTEA_HepaRG_EGF: Life Technologies and Expression Analysis (LTEA) Assay for Epidermal growth factor (EGF) using HepaRG (AID 2283489)
# Method in brief: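 EGF expression changes in human HepaRG cells are scored by bidirectional fitting relative to 0.5% DMSO controls. Chemicals are tested at eight half-log concentrations up to 100 uM for 48 h in serum-free induction medium.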
# [4] = read-out: Early growth response protein 1 (EGR1) transcription factor, EGR1 (gene 1958); assay: LTEA_HepaRG_EGR1: Life Technologies and Expression Analysis (LTEA) Assay for Early growth response protein 1 (EGR1) transcription factor using HepaRG (AID 2283490)
# Method in brief: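 EGR1 expression change in human HepaRG after 48 h chemical exposure, assessed by housekeeping-normalized qRT-PCR; concentration-response up to 100 uM, fitted in both directions against DMSO controls.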
# [5] = read-out: Ezrin (EZR), EZR (gene 7430); assay: LTEA_HepaRG_EZR: Life Technologies and Expression Analysis (LTEA) Assay for Ezrin (EZR) using HepaRG (AID 2283491)
# Method in brief: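 Gain or loss of EZR mRNA is scored relative to 0.5% DMSO in human HepaRG cultures treated 48 h with test chemicals in duplicate, eight half-log concentrations from 100 uM.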
# [6] = read-out: Cytochrome P450 3A7 (Homo sapiens) (UniProt P24462); assay: LTEA_HepaRG_CYP3A7: Life Technologies and Expression Analysis (LTEA) Assay for CYP3A7 using HepaRG (AID 2283492)
# Method in brief: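 Cells were thawed, plated, cultured 48 h, then treated for a further 48 h with chemicals (eight-point half-log series from 100 uM, 0.5% DMSO). RNA was isolated and CYP3A7 expression quantified by qRT-PCR normalised to ACTB, GAPDH and POLR2A.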
# CYP3A5 (gene 1577) = assay: LTEA_HepaRG_CYP3A5: Life Technologies and Expression Analysis (LTEA) Assay for CYP3A5 using HepaRG (AID 2283493)
# Method in brief: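 qRT-PCR read-out: CYP3A5 transcript in HepaRG lysates, housekeeping-normalized (ACTB/GAPDH/POLR2A), fitted bidirectionally against 0.5% DMSO baseline. Exposure 48 h, eight half-log concentrations up to 100 uM, duplicates.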
# [7] = read-out: Fatty Acid-Binding Protein 1 (FABP1), FABP1 (gene 2168); assay: LTEA_HepaRG_FABP1: Life Technologies and Expression Analysis (LTEA) Assay for Fatty Acid-Binding Protein 1 (FABP1) using HepaRG (AID 2283494)
# Method in brief: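 Values reflect bidirectional concentration-response fitting of FABP1 mRNA change against 0.5% DMSO controls. Human HepaRG cultures received eight half-log doses (top 100 uM) for 48 h; expression quantified by TaqMan qRT-PCR with housekeeping-gene normalization.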
# [8] = read-out: Cytochrome P450 4A22 (Homo sapiens) (UniProt Q5TCH4); assay: LTEA_HepaRG_CYP4A22: Life Technologies and Expression Analysis (LTEA) Assay for Cytochrome P450 4A22 (CYP4A22) using HepaRG (AID 2283495)
# Method in brief: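 Cryopreserved HepaRG cells, plated and cultured 48 h, then switched to serum-free induction medium and treated 48 h (duplicates, up to 100 uM, half-log steps, 0.5% DMSO). Expression change of CYP4A22 was fitted bidirectionally against vehicle.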
# [9] = read-out: Cytochrome P450 7A1 (Homo sapiens) (UniProt P22680); assay: LTEA_HepaRG_CYP7A1: Life Technologies and Expression Analysis (LTEA) Assay for Cytochrome P450 7A1 (CYP7A1) using HepaRG (AID 2283496)
# Method in brief: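 Using 0.5% DMSO as vehicle and baseline, chemicals were tested in duplicate over an 8-point range from 100 uM on HepaRG cells for 48 h; qRT-PCR signals were normalised to ACTB, GAPDH and POLR2A.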
# [10] = read-out: Glutathione S-Transferase (GSTA2), GSTA2 (gene 2939); assay: LTEA_HepaRG_GSTA2: Life Technologies and Expression Analysis (LTEA) Assay for Glutathione S-Transferase (GSTA2) using HepaRG (AID 2283497)
# Method in brief: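 Oxidative-stress marker GSTA2 is quantified by TaqMan qRT-PCR in HepaRG cultures treated 48 h across an eight-point range to 100 uM. Expression is normalized to endogenous controls and compared with 0.5% DMSO vehicle.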
# [11] = read-out: Glutamate-cysteine ligase catalytic (GCLC), GCLC (gene 2729); assay: LTEA_HepaRG_GCLC: Life Technologies and Expression Analysis (LTEA) Assay for Glutamate-cysteine ligase catalytic (GCLC) using HepaRG (AID 2283498)
# Method in brief: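 Oxidative-stress marker GCLC is measured as mRNA change in human HepaRG liver cells after 48 h chemical treatment in 0.5% DMSO, eight concentrations from 100 uM. Activity is fitted bidirectionally against vehicle.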
# [12] = read-out: growth arrest and DNA damage 45 (GADD45G), GADD45G (gene 10912); assay: LTEA_HepaRG_GADD45G: Life Technologies and Expression Analysis (LTEA) Assay for growth arrest and DNA damage 45 (GADD45G) using HepaRG (AID 2283499)
# Method in brief: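 Human hepatic HepaRG line treated 48 h with chemicals (eight concentrations, half-log steps from 100 uM); transcript induction or repression of GADD45G scored by qRT-PCR versus DMSO vehicle.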
# [13] = read-out: Glutamate-cysteine ligase regulatory (GCLM), GCLM (gene 2730); assay: LTEA_HepaRG_GCLM: Life Technologies and Expression Analysis (LTEA) Assay for Glutamate-cysteine ligase regulatory (GCLM) using HepaRG (AID 2283500)
# Method in brief: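 HepaRG, 48 h dosing, 100 uM top, half-log x8, 0.5% DMSO vehicle. Readout: GCLM mRNA by TaqMan qRT-PCR, housekeeping-normalized (ACTB/GAPDH/POLR2A). Curves fit bidirectionally vs DMSO baseline.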
# [14] = read-out: Glutathione S-transferase M3 (GSTM3), GSTM3 (gene 2947); assay: LTEA_HepaRG_GSTM3: Life Technologies and Expression Analysis (LTEA) Assay for Glutathione S-transferase M3 (GSTM3) using HepaRG (AID 2283501)
# Method in brief: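 Changes in GSTM3 expression, an oxidative-stress marker, were scored by bidirectional curve fitting against 0.5% DMSO vehicle. Human HepaRG cultures received chemicals for 48 h in duplicate, highest concentration 100 uM with half-log dilutions.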
# [15] = read-out: Heat shock 70 kDa protein 1 (HSPA1A), gene 3303; assay: LTEA_HepaRG_HSPA1A: Life Technologies and Expression Analysis (LTEA) Assay for Heat shock 70 kDa protein 1 (HSPA1A) using HepaRG (AID 2283502)
# Method in brief: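 HepaRG, 48 h exposure, 8-pt half-log CRC from 100 uM in 0.5% DMSO, duplicates. Readout: TaqMan qRT-PCR of HSPA1A mRNA, housekeeping-normalized (ACTB/GAPDH/POLR2A). Bidirectional fit vs 0.5% DMSO baseline.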
# [16] = read-out: Hypoxia-inducible factor 1-alpha (Homo sapiens) (UniProt Q16665); assay: LTEA_HepaRG_HIF1A: Life Technologies and Expression Analysis (LTEA) Assay for Hypoxia-inducible factor 1 (HIF1A) Trancription factor using HepaRG (AID 2283503)
# Method in brief: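 Gain- or loss-of-signal HIF1A mRNA changes are fitted against a DMSO baseline. HepaRG cultures receive eight concentrations, highest 100 uM, for 48 h in serum-free induction medium with 0.5% DMSO.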
# [17] = read-out: 3-Hydroxy-3-Methylglutaryl-CoA Synthase 2 (HMGCS2), HMGCS2 (gene 3158); assay: LTEA_HepaRG_HMGCS2: Life Technologies and Expression Analysis (LTEA) Assay for 3-Hydroxy-3-Methylglutaryl-CoA Synthase 2 (HMGCS2) using HepaRG (AID 2283504)
# Method in brief: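 Expression of HMGCS2 in human HepaRG liver cells is measured by qRT-PCR 48 h after dosing (highest 100 uM, half-log series, 0.5% DMSO). Values come from bidirectional concentration-response fitting with DMSO as baseline.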
# HGF (gene 3082) = assay: LTEA_HepaRG_HGF: Life Technologies and Expression Analysis (LTEA) Assay for Hepatocyte Growth Facto (HGF) using HepaRG (AID 2283505)
# Method in brief: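 Gain or loss of HGF mRNA in human HepaRG liver cells after 48 h chemical exposure; eight concentrations up to 100 uM with 0.5% DMSO vehicle, quantified by TaqMan qRT-PCR.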
# [18] = read-out: Insulin Like Growth Factor 1 (IGF1), IGF1 (gene 3479); assay: LTEA_HepaRG_IGF1: Life Technologies and Expression Analysis (LTEA) Assay for Insulin Like Growth Factor 1 (IGF1) using HepaRG (AID 2283506)
# Method in brief: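 qRT-PCR readout of IGF1 mRNA, normalized to three housekeeping genes, after 48 h chemical exposure of HepaRG cells. Concentrations: 8-point half-log series, top 100 uM, 0.5% DMSO vehicle. Gain or loss fitted against DMSO baseline.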
# Cytochrome P450 3A4 (Homo sapiens), sequence (P08684 whole entry, looked up): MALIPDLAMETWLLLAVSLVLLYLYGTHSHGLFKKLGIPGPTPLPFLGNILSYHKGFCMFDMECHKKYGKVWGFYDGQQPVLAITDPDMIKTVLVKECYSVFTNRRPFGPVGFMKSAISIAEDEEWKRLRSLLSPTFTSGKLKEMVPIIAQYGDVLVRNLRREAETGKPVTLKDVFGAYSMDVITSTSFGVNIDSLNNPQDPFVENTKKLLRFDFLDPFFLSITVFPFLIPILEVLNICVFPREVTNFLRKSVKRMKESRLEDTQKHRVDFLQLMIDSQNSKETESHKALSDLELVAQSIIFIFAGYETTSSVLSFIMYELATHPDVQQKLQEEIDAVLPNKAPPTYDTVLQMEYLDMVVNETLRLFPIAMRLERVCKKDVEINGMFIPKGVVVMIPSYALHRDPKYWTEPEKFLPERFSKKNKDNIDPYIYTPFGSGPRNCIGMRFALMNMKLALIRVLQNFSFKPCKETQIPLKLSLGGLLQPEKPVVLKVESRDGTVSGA
# Hypoxia-inducible factor 1-alpha (Homo sapiens), sequence (Q16665 whole entry, looked up): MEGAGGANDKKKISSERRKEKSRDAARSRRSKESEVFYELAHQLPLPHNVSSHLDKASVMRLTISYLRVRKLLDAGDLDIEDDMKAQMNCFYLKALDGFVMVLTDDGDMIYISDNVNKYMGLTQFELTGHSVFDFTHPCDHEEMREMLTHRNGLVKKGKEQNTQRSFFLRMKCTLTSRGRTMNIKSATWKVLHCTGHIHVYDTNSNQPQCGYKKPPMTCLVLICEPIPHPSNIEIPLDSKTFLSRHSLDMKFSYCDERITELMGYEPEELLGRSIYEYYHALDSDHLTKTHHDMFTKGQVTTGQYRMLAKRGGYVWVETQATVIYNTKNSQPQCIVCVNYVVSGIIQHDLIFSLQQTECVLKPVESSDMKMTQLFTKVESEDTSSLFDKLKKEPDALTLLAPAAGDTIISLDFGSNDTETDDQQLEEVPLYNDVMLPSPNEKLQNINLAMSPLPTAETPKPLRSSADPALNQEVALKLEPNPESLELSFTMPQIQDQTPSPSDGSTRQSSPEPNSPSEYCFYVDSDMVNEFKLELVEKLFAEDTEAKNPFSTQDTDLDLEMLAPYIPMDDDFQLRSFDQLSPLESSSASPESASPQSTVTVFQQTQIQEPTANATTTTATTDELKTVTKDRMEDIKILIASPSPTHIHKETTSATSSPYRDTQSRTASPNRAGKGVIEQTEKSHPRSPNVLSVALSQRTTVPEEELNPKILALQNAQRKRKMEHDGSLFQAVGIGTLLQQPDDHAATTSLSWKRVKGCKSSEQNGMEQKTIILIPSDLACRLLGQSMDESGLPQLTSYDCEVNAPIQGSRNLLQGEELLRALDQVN
# Cytochrome P450 3A7 (Homo sapiens), sequence (P24462 whole entry, looked up): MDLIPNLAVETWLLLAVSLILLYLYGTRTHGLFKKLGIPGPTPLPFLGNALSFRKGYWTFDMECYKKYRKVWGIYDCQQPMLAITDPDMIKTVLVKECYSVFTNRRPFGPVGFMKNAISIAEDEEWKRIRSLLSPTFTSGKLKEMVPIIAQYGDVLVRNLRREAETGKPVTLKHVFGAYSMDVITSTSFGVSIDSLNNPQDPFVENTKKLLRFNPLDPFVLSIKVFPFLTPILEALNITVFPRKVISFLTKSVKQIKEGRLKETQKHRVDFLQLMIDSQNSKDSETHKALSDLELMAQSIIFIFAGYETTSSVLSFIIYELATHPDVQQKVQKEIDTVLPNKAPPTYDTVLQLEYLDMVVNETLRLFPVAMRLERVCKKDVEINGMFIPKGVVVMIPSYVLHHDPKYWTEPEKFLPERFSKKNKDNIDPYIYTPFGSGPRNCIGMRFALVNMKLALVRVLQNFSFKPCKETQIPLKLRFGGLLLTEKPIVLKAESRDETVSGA
compound,measurement,setting,value
CCOP(=S)(OCC)SCCSCC,AC50,[1],22.2 µM (active)
same,outcome,[2],inactive
same,outcome,[3],inactive
same,outcome,[4],inactive
same,outcome,[5],inactive
same,outcome,[6],inactive
same,outcome,CYP3A5 (gene 1577),inactive
same,outcome,[7],inactive
same,outcome,[8],inactive
same,outcome,[9],inactive
same,outcome,[10],inactive
same,outcome,[11],inactive
same,outcome,[12],inactive
same,outcome,[13],inactive
same,outcome,[14],inactive
same,outcome,[15],inactive
same,outcome,[16],inactive
same,outcome,[17],inactive
same,outcome,HGF (gene 3082),inactive
CC(=NC#N)N(C)Cc1ccc(Cl)nc1,AC50,[1],50 µM (active)
same,outcome,[2],inactive
same,outcome,[3],inactive
same,outcome,[4],inactive
same,outcome,[5],inactive
same,outcome,CYP3A5 (gene 1577),inactive
same,outcome,[7],inactive
same,outcome,[8],inactive
same,outcome,[9],inactive
same,outcome,[10],inactive
same,outcome,[11],inactive
same,outcome,[12],inactive
same,outcome,[13],inactive
same,outcome,[14],inactive
same,outcome,[15],inactive
same,outcome,[16],inactive
same,outcome,[17],inactive
same,outcome,HGF (gene 3082),inactive
same,outcome,[18],inactive
Cc1cc(C2CC2)nc(Nc2ccccc2)n1,outcome,[1],inactive
same,outcome,[2],inactive
same,outcome,[3],inactive
same,outcome,[4],inactive
same,outcome,[5],inactive
same,outcome,CYP3A5 (gene 1577),inactive
same,outcome,[7],inactive
same,outcome,[8],inactive
same,outcome,[9],inactive
same,outcome,[10],inactive
same,outcome,[11],inactive
same,AC50,[12],29.7 µM (active)
same,outcome,[13],inactive
same,outcome,[14],inactive
same,outcome,[15],inactive
same,outcome,[16],inactive
same,outcome,[17],inactive
same,outcome,HGF (gene 3082),inactive
same,outcome,[18],inactive
